Assay outcomes from PubChem.
This is a sample that favours compounds with a hit; in the whole collection about 21% have one here.
HCV inhibitor: HCV inhibition. Huh7.5.1 HCVcc-Cre infection, luciferase reporter, 44 h. Potency, µM (titrated, usually from 41.8 µM), inactives show at the top dose activity change, negative = inhibition, most hits filed as inhibitors. 340,000 compounds, 3.4% hits; also: potency is read from the fitted curve at half-maximal effect; % is scaled to controls: 0 for no effect and ±100 for the full control effect
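Luciferase read-out (15 sec integration) after a 15 min room-temperature substrate step quantifies HCVcc-Cre infection. Cells, 1,000 per well, had compound added 4 h post-plating, then virus at ~0.5 moi, and were cultured 44 h.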
AMA1 RON2 block: inhibitors of Plasmodium falciparum AMA1-RON2 interaction; AlphaScreen AMA1-biotinylated RON2 peptide binding; Potency, µM (top dose mostly 58.2 µM), for inactives: at the top dose activity change, negative = inhibition, most hits filed as inhibitors; 360,000 compounds, 0.2% hits;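 also: potency is read from the fitted curve at half-maximal effect; 0% = vehicle wells and -100% = peptide control; nearly all actives have a fitted effect of over 45% in size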
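AMA1 (3D7) with his tag at 25 nM final met compounds first, then biotinylated RON2 peptide at 25 nM; detection used donor plus acceptor beads, 10 µg/mL apiece, read by AlphaScreen after 30 min at room temperature.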
Pf growth 48h: P. falciparum growth inhibition at 48 hours (one generation) | P. falciparum luciferase growth in erythrocytes, 48 h | Potency, µM (titrated, usually from 28.7 µM), for inactives: top-dose activity change, negative = inhibition, most hits filed as inhibitors | 310,000 compounds, 5.9% hits; also: potency is read from the fitted curve at half-maximal effect; % is scaled to controls: 0 for no effect and ±100 for the full control effect
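Read-out is firefly luciferase luminescence from an integrated reporter in P. falciparum, so falling signal marks reduced parasite growth. Infected erythrocytes were at 2% hematocrit and 0.1% parasitemia (final) in Albumax-supplemented RPMI 1640.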
Pf growth 96h: inhibits malaria parasite growth, 96 h; P. falciparum luciferase reporter growth, 96 h; Potency, µM (top dose mostly 28.7 µM), without a hit: at the highest dose activity change, negative = inhibition, actives largely listed as inhibitors; 320,000 compounds, 6.9% hits; AID 504834; also: potency is read from the fitted curve at half-maximal effect; % is scaled to controls: 0 for no effect and ±100 for the full control effect
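96 h incubation, 37 C, 5% CO2, of luciferase-reporter P. falciparum-infected RBCs (2% hematocrit, 0.05% parasitemia final) with test compounds; endpoint luminescence.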
CHX counter: counter-screen for Shiga toxin inhibitors: cycloheximide protein synthesis inhibition; AID 2314; max response, %; 300,000 compounds, 12% hits; cell reporter, cycloheximide protein synthesis inhibition counterscreen; in the data active = max response mostly above about 13%, no sharp cut-off; inactive = mostly below about 14%; also: read at 38.3 µM for the half of the compounds with a filed dose; 0% is about no effect
Shiga inhibitor: blocks Shiga toxin action in Vero cells; AID 2315; 290,000 compounds, 9.2% hits; inhibition, % at 38.7 µM; Vero cells, Shiga toxin protein synthesis inhibition reporter; in the data active = inhibition mostly above about 28%, no sharp cut-off; inactive = mostly below about 43%; also: 0% is about no effect
Numbers without * were called inactive; i = inactive; u = inconclusive; x = no result given; [ ] = another dose, or the depositor's remark. Unless noted, calls follow the shape of the dose curve; as a rule, active = well fitted curve in the direction sought with a large enough effect; inconclusive = small, poorly fitted or top-dose-only effect, or another doubt; inactive = no such curve, though single readings can be large; an effect the other way counts as inactive or inconclusive.

SMILES	HCV inhibitor	AMA1 RON2 block	Pf growth 48h	Pf growth 96h	CHX counter	Shiga inhibitor
C[C@H]1CN([C@@H](C)CO)C(=O)c2cc(-c3cccc(F)c3)cnc2O[C@H]1CN(C)C(=O)c1cnccn1	x	5%	x	x	x	x
O=C1C(Nc2cccc(O)c2)=C(N2CCCCC2)C(=O)c2ccccc21	2%	u	u	0.41µM*	35*	51*
COc1ccccc1C(=O)NC(=S)Nc1ccc(NC(=O)c2cccs2)cc1	u	7%	u	8%	-5	35
COc1cccc(CN2CC(C(=O)NC3CCCCCC3)CCC2=O)c1 (configuration not stated)	2%	-7%	-13%	u	10	9
CC(=O)Cn1c(N2CCC(Cc3ccccc3)CC2)nc2c1c(=O)[nH]c(=O)n2C	-1%	-8%	2%	u	-6	10
COc1cc(C2Nc3ccccc3C(=O)N2c2ccccc2)c(Br)cc1OCC(=O)O (configuration not stated)	36%	1%	3%	4%	12	24*
CN1C(C(=O)NCc2cccc(C(F)(F)F)c2)CC2Cn3c(nc4cc(Cl)c(Cl)cc43)C21 (configuration not stated)	8%[8.37 µM]	2%	u	u	2	-7
O=C(CCCOc1ccc(Br)cc1)Nc1ccc(S(=O)(=O)N2CCOCC2)cc1	u	0%	u	8.3µM*	x	x
C/C=C(\C)CN1CCC(Oc2ccc(C(=O)NCc3ccccn3)cc2)CC1	8%	20%	-10%	-26%	10	-6
COC(=O)c1cc(NS(=O)(=O)c2ccc(NC(C)=O)cc2)ccc1Cl	14%	-9%	2%	21%	1	-13
Cc1ccc(S(=O)(=O)N2CCC(=O)N(C(COCc3cccc(C)c3)C(C)C)CC2)cc1 (configuration not stated)	u	-2%	10µM*	13µM*	-3	-12
c1ccc(-c2csc3ncnc(N4CCc5ccccc5C4)c23)cc1	u	-16%	12µM*	12µM*	2	14
CCOc1ccc(C(=O)CCc2nc3ccccc3s2)cc1	-15%	3%	19%	50%	22*	62*
COc1cccc(CCNC(=O)CCc2nnc(-c3ccc4c(c3)OCO4)o2)c1	-10%	-5%	3%	-6%	10	21
O=C(O)C1C2CCC1C(O)C2 (configuration not stated)	x	14%	x	x	x	x
Cn1c(C(=O)NC2CCCCC2)cc2c(=O)n3ccccc3nc21	11%	-3%	35%	7%	23*	21
O=C(Cn1cc(SCc2cccc(Cl)c2)c2ccccc21)N1CCOCC1	3%	-9%	60%	42%	48*	27
COc1cccc(NC(=O)CCC2CCN(C(=O)c3scnc3C)CC2)c1	1%	0%	6%	49%	-5	-15
CC(C)Cc1nc2oc3c(Cl)ncnc3c2c2c1CCC2	4.5µM*	-1%	32%	42%	-4	-6
O=C(OCC(=O)N1CCCC1=O)c1ccc(O)cc1O	14%	-3%	4%	10%	x	x
Cc1noc(C)c1C(=O)Nc1ccc(F)cc1F	5%	10%	6%	x	7	-9
O=C(Nc1ccc(Cl)cc1)c1cc(S(=O)(=O)N2CCOCC2)cs1	5.6µM*	1%	x	-5%	-3	-11
O=C1C(C=NCCCN2CCOCC2)=C(O)c2ccccc21	0%	12%	18%	u	27*	59*
CCOc1ccc(OCc2ccc(C(=O)N3CCCC(C)C3)cc2)cc1 (configuration not stated)	u	14%	75%	u	41*	101*
COc1cccc2c1OC(=O)CC2c1ccc(C)cc1 (configuration not stated)	x	x	x	x	6	i
C[C@H](NC(=O)c1ccc(Cl)cc1)C(=O)NNC(=O)c1cccs1	12%	23%	-17%	5%	x	x
Cc1ccc(C(C(=O)NCC2CCCO2)N(C(=O)c2snc(C(N)=O)c2N)c2ccccc2F)o1 (configuration not stated)	-11%	-7%	u	-28%	-5	5
CN(C)C(=O)c1cc(C(=O)c2ccc(F)cc2Cl)c[nH]1	2%	15%	x	51%	50*	73*
C=CCn1c(CSc2nc3ccccc3s2)nnc1SCC(=O)NCc1ccccc1	-1%	-1%	x	10µM*	1	9
CCc1nnc(NC(=O)c2sc3nc4c(cc3c2N)CCCCCC4)s1	0%	22%	19%	76%	13*	59
